From PubChem
EWS-Fli inh: EWS/Fli-driven NR0B1 reporter inhibitors, primary screen, A673 cells, NR0B1 luciferase, luminescence, MLPCN library. inhibition, % at 12.6 µM. hit rate 0.67% among 350,000. AID 651661, 2012. viability-normalised;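 active = mean inhibition of at least 50% after viability correction, with every replicate also passing that limit; inconclusive = mean reaches 50% but only one of two replicates passes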;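 also: firefly luciferase signal divided by Alamar Blue viability fluorescence both relative to DMSO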
PAX8 inh HTS: inhibitors of PAX8-driven TPO luciferase reporter, primary screen, RMG-I cells, single concentration. SteadyGlo, 24 h. hit rate 1.2% among 360,000. inhibition, % at 12.6 µM;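 active = mean replicate inhibition at least 60% with every replicate also reaching 60%; inconclusive = only one of the two criteria is met; inactive = mean below 60% and not all replicates reaching 60%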;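 also: luciferase light reporting Pax8 driven TPO promoter activity; plate controls were median of neutral control wells for no effect and mitoxantrone controls for full effect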
TROY signal inh: inhibitors of TROY-driven NF-kB signaling, primary screen, Q293 LMP1-TROYcd cells, NF-kB luciferase, uHTS; AID 1347056, 2019; inhibition, % at 10 µM; Q293 LMP1-TROYcd NF-kB luciferase reporter, 4 h; hit rate 0.98% among 360,000;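 active = compounds whose plate-normalised and pattern-corrected inhibition of the luciferase reporter signal at the single screening dose is 50% or more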
EBV LMP1 NFkB: EBV LMP1-driven NF-kappaB luciferase reporter inhibitors, primary screen, cell-based, luminescence, single point; LMP1-induced NF-kappaB luciferase reporter cells; inhibition, % at 12.5 µM; hit rate 0.69% among 350,000; AID 504558, 2011; in the data active = inhibition above about 41%; inconclusive = no clear call, values can overlap the other calls;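 also: 0% = neutral control wells and 100% = reference inhibitor control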
LGR2 antag: inhibitors of bursicon-induced LGR2 CRE-luciferase signal, primary screen, cell-based, HEK293, CRE-luciferase reporter, bursicon stimulation | Drosophila bursicon receptor LGR2 (rickets) | bursicon-stimulated, 4 h | inhibition, % at 9.99 µM | hit rate 0.35% among 380,000 | AID 720647, 2013;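 active = drop in luminescence signal, shown as inhibition above about 50% in the replicate tests, limit read from the data, passing the limit was not always enough; inconclusive = probably only some replicates passing the limit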;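 also: agonist challenge used bursicon conditioned medium at about half maximal strength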
TWEAK-Fn14 inh: inhibitors of TWEAK-Fn14 signaling, primary screen, luciferase reporter cells, uHTS; TWEAK-stimulated Fn14 reporter cells, luciferase luminescence, 8 h; AID 1159606, 2016; inhibition, % at 10 µM; hit rate 2% among 360,000; in the data active = inhibition above about 50%
* = called active by the depositor. Sampled rows, rich in hits. Any-hit rate of the full collection: about 3.2%.

Results for C[C@@H]1CCCCO[C@H](CN(C)C(=O)Nc2ccc(F)cc2)[C@H](C)CN([C@@H](C)CO)C(=O)c2cc(NS(=O)(=O)c3ccc(Cl)cc3)ccc2O1 ?
EWS-Fli inh: 1.9; PAX8 inh HTS: 0.2; LGR2 antag: 21.5

How did C[C@@H]1CN([C@H](C)CO)C(=O)c2cc(C#CC3(O)CCCC3)cnc2O[C@H]1CN(C)C(=O)C1CC1 do in these assays?
EWS-Fli inh: 2.0; LGR2 antag: -2.3

How did COC(=O)C[C@H]1CC[C@@H](N)[C@H](CO)O1 do in these assays?
EWS-Fli inh: 1.9; PAX8 inh HTS: -1.3

How did C[C@@]12C(=O)OC(=O)[C@]1(C)C1CCC2O1 do in these assays?
EWS-Fli inh: -0.2; PAX8 inh HTS: 112.5*; TROY signal inh: 65.6*; EBV LMP1 NFkB: 36.0; LGR2 antag: 17.9; TWEAK-Fn14 inh: 98.3*

Results for CS(=O)(=O)c1ccc(Sc2nc3ccccc3s2)c([N+](=O)[O-])c1 ?
TROY signal inh: 37.7; EBV LMP1 NFkB: 56.1*; TWEAK-Fn14 inh: 99.3*

What do the screens show for `C[C@@H]1CN([C@H](C)CO)S(=O)(=O)c2ccc(C#CC3CCCC3)cc2O[C@@H]1CN(C)C(=O)Nc1cc(F)ccc1F`?
EWS-Fli inh: 43.6; PAX8 inh HTS: 70.2*; LGR2 antag: 11.5

Results for COC(=O)c1ccsc1NC(=O)CCS(=O)(=O)c1ccccc1 ?
PAX8 inh HTS: 84.3*; TROY signal inh: -10.3; EBV LMP1 NFkB: -7.2; LGR2 antag: 5.7; TWEAK-Fn14 inh: -1.9

How did CCC(C)[C@H](NC(=O)NCc1ccc(S(N)(=O)=O)cc1)C(=O)OC (some centres not stated) do in these assays?
EWS-Fli inh: 6.9; PAX8 inh HTS: 6.9; TROY signal inh: 11.2; EBV LMP1 NFkB: 0.7; LGR2 antag: 3.8; TWEAK-Fn14 inh: 8.0

How did O=C(c1ccco1)N1CCN(S(=O)(=O)c2c(Cl)cccc2Cl)CC1 do in these assays?
EWS-Fli inh: 4.5; PAX8 inh HTS: 7.3; TROY signal inh: -11.3; EBV LMP1 NFkB: 8.4; LGR2 antag: 12.1; TWEAK-Fn14 inh: 92.1*

How did CCC(=O)N(C)C[C@H]1Oc2ncc(C3=CCCC3)cc2C(=O)N([C@@H](C)CO)C[C@@H]1C do in these assays?
EWS-Fli inh: -4.6; LGR2 antag: 2.6

What do the screens show for `CC1Cc2ccccc2N1C(=O)COC(=O)c1ccccc1NCCO` (configuration not stated)?
EWS-Fli inh: -4.9; PAX8 inh HTS: -101.9; TROY signal inh: 24.6; EBV LMP1 NFkB: -19.0; LGR2 antag: 5.4; TWEAK-Fn14 inh: 57.1*

Results for CN(C)S(=O)(=O)Oc1ccc(C(=O)Nc2cccc(Cl)c2)cc1 ?
EWS-Fli inh: -81.9; PAX8 inh HTS: -164.8; TROY signal inh: -38.2; EBV LMP1 NFkB: -13.3; LGR2 antag: -95.6; TWEAK-Fn14 inh: -50.8

How did CN(C)S(=O)(=O)Oc1ccc(C(=O)Nc2cccc(C(F)(F)F)c2)cc1 do in these assays?
EWS-Fli inh: 6.6; PAX8 inh HTS: -1.2; TROY signal inh: 15.1; EBV LMP1 NFkB: -14.0; LGR2 antag: -4.5; TWEAK-Fn14 inh: 53.7*

How did CC(=O)Oc1ccc(C#C/C=C2\c3ccccc3C(=O)N2c2ccccc2)cc1 do in these assays?
TROY signal inh: -22.8; EBV LMP1 NFkB: -12.4; TWEAK-Fn14 inh: 50.7*

How did CCC(=O)N1[C@@H](CO)[C@H](c2ccccc2)[C@@H]1CNC(=O)CN1CCOCC1 do in these assays?
EWS-Fli inh: -2.4; PAX8 inh HTS: 4.5; LGR2 antag: 18.6

Results for Cc1ccccc1CN(C)C[C@H]1OCc2cn(nn2)CCCC(=O)N([C@@H](C)CO)C[C@@H]1C ?
EWS-Fli inh: 0.4; PAX8 inh HTS: -8.5; LGR2 antag: 6.4

Results for C[C@@H]1CN([C@@H](C)CO)S(=O)(=O)c2ccc(-c3ccncc3)cc2O[C@@H]1CN(C)C(=O)CN(C)C ?
EWS-Fli inh: -9.1; PAX8 inh HTS: -0.2; LGR2 antag: -16.5

What do the screens show for `C[C@H](O)C#Cc1ccc2c(c1)O[C@@H](CN(C)C(=O)CC1CC1)[C@@H](C)CN([C@@H](C)CO)S2(=O)=O`?
EWS-Fli inh: -3.7; LGR2 antag: -6.0

How did Cc1ccc(NC(=O)C2Cc3ccccc3CN2C(=O)c2ccco2)cc1S(=O)(=O)N(C)C (configuration not stated) do in these assays?
EWS-Fli inh: -24.2; PAX8 inh HTS: -52.2; TROY signal inh: 71.7*; EBV LMP1 NFkB: -2.9; LGR2 antag: -14.0; TWEAK-Fn14 inh: 8.9

How did N=C1SCC(=O)N1c1ncc(Cc2ccc(F)cc2)s1 do in these assays?
EWS-Fli inh: 23.1; PAX8 inh HTS: -10.9; TROY signal inh: 33.1; EBV LMP1 NFkB: 11.9; LGR2 antag: -2.7; TWEAK-Fn14 inh: 102.8*

What do the screens show for `Oc1ccc2ccccc2c1CN1CC2CCC(CC2)C1`?
EWS-Fli inh: 11.6; PAX8 inh HTS: 83.8*; TROY signal inh: 2.5; EBV LMP1 NFkB: -7.8; TWEAK-Fn14 inh: 33.1

How did CCCCCCN1C[C@@H](O)[C@H](n2cc(C3CC3)nn2)C[C@@H]1c1ccc(Cl)cc1 do in these assays?
EWS-Fli inh: -7.2; PAX8 inh HTS: -0.2; TROY signal inh: 2.9; EBV LMP1 NFkB: -6.4; LGR2 antag: 20.0; TWEAK-Fn14 inh: 14.0

How did CCOC(=O)c1sc(NC(=O)CSc2nc(C)cc(C)n2)c(C#N)c1C do in these assays?
TROY signal inh: 22.9; EBV LMP1 NFkB: 9.5; TWEAK-Fn14 inh: 0.4

How did Cn1ccnc1Sc1ccccc1[N+](=O)[O-] do in these assays?
EWS-Fli inh: 11.7; PAX8 inh HTS: 7.3; TROY signal inh: 24.2; EBV LMP1 NFkB: -2.6; LGR2 antag: 6.2; TWEAK-Fn14 inh: 8.8

Results for O=C(c1cnc2ccc3ccccc3c2c1)c1cc(F)ccc1O ?
EWS-Fli inh: 43.9; PAX8 inh HTS: 2.6; TROY signal inh: 42.0; EBV LMP1 NFkB: -14.0; LGR2 antag: -26.8; TWEAK-Fn14 inh: 64.3*

How did O=C(Cc1cccs1)N/N=C/C=C/c1ccccc1 do in these assays?
EWS-Fli inh: -4.5; PAX8 inh HTS: 106.7*; TROY signal inh: 4.1; EBV LMP1 NFkB: 2.4; LGR2 antag: -15.9; TWEAK-Fn14 inh: -3.5

What do the screens show for `COc1ccc2c(c1)C(C)=CC(C)(C)N2S(=O)(=O)c1ccc(Br)cc1`?
EWS-Fli inh: 49.6; PAX8 inh HTS: 88.4*; TROY signal inh: 21.2; EBV LMP1 NFkB: 19.1; LGR2 antag: -21.9; TWEAK-Fn14 inh: 11.1

Results for C[C@@H]1CN([C@@H](C)CO)C(=O)c2ccccc2-c2ccccc2CO[C@H]1CN(C)S(=O)(=O)c1cccc(F)c1 ?
EWS-Fli inh: 6.5; PAX8 inh HTS: -5.3; LGR2 antag: 20.2

How did O=C(CSc1nnc(-c2cccnc2)s1)Nc1ccnc2ccccc12 do in these assays?
PAX8 inh HTS: 12.2; TROY signal inh: 31.7; EBV LMP1 NFkB: 20.9; LGR2 antag: 9.1; TWEAK-Fn14 inh: 60.8*

Results for O=C(Nc1ccccc1-c1nc2ccccc2[nH]1)c1ccc(S(=O)(=O)N2CCCCC2)cc1 ?
TROY signal inh: 21.1; EBV LMP1 NFkB: -1.2; LGR2 antag: 15.2; TWEAK-Fn14 inh: 11.5
